# Measured values reported in PubChem BioAssay (Tox21).
# “And” between values parts separate entries of the source, which are not always exact repeats. Equal values may be shown once. Results filed as inconclusive are left out. A call without a number means that no potency is given here. Where a structure was tested more than once in an assay, its records may differ in their call. The source made the active and inactive calls. The call rests on the fitted dose curve; in most records, active means well fitted curve in the direction sought with a large enough effect in the repeat runs; inconclusive means weak or mixed curves; inactive means no such curve, though single readings can be large; an effect the other way counts as inactive or inconclusive.
# Legend:
# [1] = qHTS RealTime-Glo MT Cell Viability Assay in HEK293 cells - 0 hour (AID 1224880); settings: RealTime-Glo luminescence; series mostly up to 76.8 µM; further: top concentration of the series differs between compounds; nearly all actives have a fitted effect of over 45% in size
# How it was run: (§1)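 600 HEK293 cells per well, dispensed already mixed with RealTime-Glo MT reagents. Compound dosing came 5 h later. The same wells were read for luminescence at 0, 8, 16, 24, 32 and 40 h of exposure at 37 C.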
# [2] = A CellTox Green Cytotoxicity Assay to monitor cytotoxicity in HEK293 cells - 32 hour (AID 1224881); settings: CellTox Green fluorescence; series mostly up to 35.3 µM; further: nearly all actives have a fitted effect of over 40% in size; further: potency means the concentration at half of the fitted maximal effect
# How it was run: (§2)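 Dead-cell fluorescence measured kinetically: asymmetric cyanine dye, HEK293, 600 cells/well, 5 h settle, 23 nL cpd/DMSO, 37 C, reads 0–40 h every 8 h.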
# [3] = A CellTox Green Cytotoxicity Assay to monitor cytotoxicity in HepG2 cells - 0 hour (AID 1224882); settings: CellTox Green fluorescence; series mostly up to 76.8 µM; further: nearly all actives have a fitted effect of over 35% in size; further: potency means the concentration at half of the fitted maximal effect
# How it was run: (§3)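 First, HepG2 cells (600/well) mixed with reagent were plated; second, after 5 h at 37 C they received compounds via pintool; third, fluorescence was measured at 0 h through 40 h at 8 h intervals.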
# [4] = A CellTox Green Cytotoxicity Assay to monitor cytotoxicity in HepG2 cells - 32 hour (AID 1224883); settings: CellTox Green fluorescence; series mostly up to 76.8 µM; further: nearly all actives have a fitted effect of over 50% in size; further: potency means the concentration at half of the fitted maximal effect
# How it was run: as §3
# [5] = A CellTox Green Cytotoxicity Assay to monitor cytotoxicity in HEK293 cells - 8 hour (AID 1224884); settings: CellTox Green fluorescence; series mostly up to 76.8 µM; further: nearly all actives have a fitted effect of over 35% in size
# How it was run: as §2
# [6] = qHTS RealTime-Glo MT Cell Viability Assay in HEK293 cells - 24 hour (AID 1224886); settings: RealTime-Glo luminescence; series mostly up to 76.8 µM; further: nearly all actives have a fitted effect of over 50% in size; further: potency means the concentration at half of the fitted maximal effect
# How it was run: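 Nonlytic real-time viability readout: viable cells convert prosubstrate to NanoLuc substrate, giving luminescence proportional to live cell number. HEK293, 600 cells/well, compound added after 5 h, continuous culture at 37 C.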
# [7] = A CellTox Green Cytotoxicity Assay to monitor cytotoxicity in HEK293 cells - 16 hour (AID 1224888); settings: CellTox Green fluorescence; series mostly up to 76.8 µM; further: nearly all actives have a fitted effect of over 35% in size; further: potency means the concentration at half of the fitted maximal effect
# How it was run: as §2
# [8] = qHTS RealTime-Glo MT Cell Viability Assay in HepG2 cells - 0 hour (AID 1224889); settings: RealTime-Glo luminescence; series mostly up to 76.8 µM; further: nearly all actives have a fitted effect of over 50% in size
# How it was run: (§4)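 Luminescence read-out: viable HepG2 cells reduce a prosubstrate to a NanoLuc substrate, giving a signal proportional to live cell number. Reads taken at 0, 8, 16, 24, 32 and 40 h of compound exposure at 37 C.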
# [9] = qHTS RealTime-Glo MT Cell Viability Assay in HEK293 cells - 8 hour (AID 1224887); settings: RealTime-Glo luminescence; series mostly up to 76.8 µM; further: nearly all actives have a fitted effect of over 50% in size; further: potency means the concentration at half of the fitted maximal effect
# How it was run: as §1
# [10] = qHTS RealTime-Glo MT Cell Viability Assay in HepG2 cells - 16 hour (AID 1224885); settings: RealTime-Glo luminescence; series mostly up to 76.8 µM; further: nearly all actives have a fitted effect of over 50% in size; further: potency means the concentration at half of the fitted maximal effect
# How it was run: as §4
SMILES,Potency [1],Potency [2],Potency [3],Potency [4],Potency [5],Potency [6],Potency [7],Potency [8],Potency [9],Potency [10]
NC(=O)Nc1ccccc1,inactive,inactive,inactive,inactive,inactive,inactive,inactive,inactive,–,–
N#Cc1ccc(C2CCCc3cncn32)cc1 (stereo not drawn),inactive,inactive,inactive,inactive,inactive,inactive,inactive,inactive,inactive,–
C=C[Si](OC(=C)C)(OC(=C)C)OC(=C)C,inactive,inactive,inactive,–,inactive,inactive,inactive,inactive,inactive,inactive
CC(C)OC(=O)c1ccccc1,inactive,inactive,inactive,–,inactive,inactive,inactive,inactive,inactive,inactive
CCOC(=O)CC(C)=O,inactive,inactive,inactive,–,inactive,inactive,inactive,inactive,inactive,inactive
CCN1CCC[C@H]1CNC(=O)c1c(O)c(Cl)cc(Cl)c1OC,inactive,inactive,inactive,inactive,inactive,inactive,inactive,inactive,–,–
Cc1ccc(=O)n(-c2ccccc2)c1,inactive,inactive,inactive,–,inactive,inactive,inactive,inactive,inactive,inactive
CCCCCCCCCCCC,inactive,inactive,inactive,–,inactive,inactive,inactive,inactive,–,inactive
CN1CCCC1,inactive,inactive,inactive,–,–,inactive,inactive,inactive,–,inactive
Cc1ccc(Cl)cc1Cl,–,inactive,inactive,inactive,inactive,inactive,inactive,inactive,inactive,inactive
CC(C)(C)c1ccc(O)c(O)c1,inactive,–,inactive,inactive,inactive,22.6 µM (active) and 13.8 µM (active),inactive,inactive,40.2 µM (active) and 45.3 µM (active),–
Cn1cc(S(C)=O)c(=O)c2ccc(F)cc21 (stereo not drawn),inactive,inactive,inactive,–,inactive,inactive,inactive,inactive,inactive,–
CCN(CC)CCNC(=O)c1cc(S(C)(=O)=O)ccc1OC,inactive,–,inactive,inactive,–,inactive,–,inactive,inactive,inactive
CC(=O)Nc1c(I)cc(I)c(C(=O)O)c1I,inactive,inactive,inactive,–,inactive,inactive,inactive,inactive,–,–
OCCCC1CCCCC1,inactive,inactive,inactive,–,inactive,inactive,inactive,inactive,–,inactive
N=C(N)c1ccccc1,inactive,inactive,inactive,–,inactive,inactive,inactive,inactive,–,inactive
NS(=O)(=O)c1cc(C(=O)NN2C[C@H]3[C@H]4CCC(C4)[C@H]3C2)ccc1Cl,inactive,inactive,inactive,–,inactive,inactive,inactive,inactive,inactive,–
CCCCC(CC)COC(=O)c1ccccc1O (stereo not drawn),inactive,inactive,–,inactive,inactive,inactive,inactive,inactive,inactive,inactive
CCC(=O)OC(C)c1ccccc1 (stereo not drawn),inactive,inactive,inactive,–,inactive,inactive,–,inactive,inactive,inactive
CO[C@]12C[C@@H](COC(=O)c3cncc(Br)c3)CN(C)[C@@H]1Cc1cn(C)c3cccc2c13,inactive,inactive,–,23.9 µM (active),inactive,inactive,–,–,21.3 µM (active),inactive
Cc1ccc(C#N)cc1,inactive,inactive,inactive,–,inactive,inactive,inactive,inactive,–,inactive

SMILES,Potency [1],Potency [2],Potency [3],Potency [4],Potency [5],Potency [6],Potency [7],Potency [8],Potency [9],Potency [10]
NS(=O)(=O)c1ccccc1Cl,inactive,inactive,inactive,–,inactive,inactive,inactive,inactive,–,inactive
Brc1c(NC2=NCCN2)ccc2nccnc12,inactive,inactive,inactive,–,inactive,inactive,inactive,inactive,–,inactive
O=C(O)c1ccccc1OP(=O)(O)O,inactive,inactive,inactive,–,inactive,inactive,inactive,inactive,inactive,–
Nc1nc2c(ncn2COC(CO)CO)c(=O)[nH]1,–,inactive,inactive,inactive,inactive,–,inactive,–,–,–
COC(=O)c1c(Cl)c(Cl)c(C(=O)OC)c(Cl)c1Cl,inactive,inactive and 43.6 µM (active),inactive and 138 nM (active),–,inactive,–,inactive,inactive,–,inactive
O=c1cc(-c2ccccc2)oc2ccccc12,inactive,–,inactive,inactive and 48.7 µM (active),inactive,17.4 µM (active) and 7.71 µM (active),inactive,inactive,17.4 µM (active) and 17.3 µM (active),–
O=C(CCCN1CCN(c2ccccn2)CC1)c1ccc(F)cc1,inactive,inactive,inactive,–,inactive,–,inactive,inactive,–,–
CC(NC(CCc1ccccc1)C(=O)O)C(=O)N1C(=O)N(C)CC1C(=O)O (stereo not drawn),inactive,inactive,inactive,–,inactive,inactive,inactive,inactive,–,inactive
C=CCOCC(CC)(CO)COCC=C,inactive,inactive,inactive,–,inactive,inactive,inactive,inactive,–,inactive
COc1ccc(CCN(C)CCCC(C#N)(c2cc(OC)c(OC)c(OC)c2)C(C)C)cc1OC (stereo not drawn),inactive,inactive,inactive,–,inactive,21.3 µM (active),inactive,inactive,–,inactive
OC1CCCCC1c1ccccc1 (stereo not drawn),inactive,–,inactive,inactive,inactive,inactive,inactive,inactive,–,inactive
O=C(O)CCCc1ccccc1,inactive,inactive,–,inactive,inactive,inactive,inactive,inactive,inactive,inactive
COC(=O)C1=C(C)NC(C)=C(C(=O)OC)C1c1ccccc1[N+](=O)[O-],–,inactive,inactive,inactive,inactive,inactive,inactive,–,–,–
CCOC(=O)[C@H](CCc1ccccc1)N[C@@H](C)C(=O)N1[C@H](C(=O)O)C[C@@H]2CCC[C@@H]21,inactive,inactive,inactive,–,inactive,inactive,inactive,inactive,–,inactive
CCCc1cc(C(N)=S)ccn1,inactive,inactive,inactive,–,inactive,inactive,inactive,inactive,–,inactive
CCOC(=O)Nc1ccc(NCc2ccc(F)cc2)nc1N,inactive,inactive,inactive,–,inactive,inactive,inactive,inactive,–,inactive
O=C1CC2CC1C1CCCC21 (stereo not drawn),inactive,–,inactive,inactive,–,inactive,–,inactive,inactive,inactive
C[C@H]1C[C@@H](O)CC(C)(C)C1,inactive,–,inactive,inactive,–,inactive,–,inactive,inactive,–
CN(C)CCCN1c2ccccc2CCc2ccc(Cl)cc21,–,49 µM (active) and 26.8 µM (active),inactive,34.7 µM (active) and 23.9 µM (active),–,38.9 µM (active) and 21.3 µM (active),54.9 µM (active) and 23.9 µM (active),–,43.6 µM (active) and inactive,49 µM (active)
COCCCOCCCOC,inactive,inactive,inactive,–,inactive,inactive,inactive,inactive,–,inactive
NC(=O)COCCN1CCN(C(c2ccccc2)c2ccc(Cl)cc2)CC1 (stereo not drawn),inactive,inactive,inactive,–,inactive,inactive,inactive,inactive,–,inactive
